Experimental data from PubChem BioAssay (NCI).
This is part of a sample that, as a whole, favours compounds with a hit. Of some 83,000 tested, about 20% had one in any assay.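 A percent growth of 40 corresponds to 60% growth inhibition; 0 means no net growth; -100 means all cells died. Active threshold: below 10.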 Unmarked numbers belong to inactive results. The source made the active and inactive calls.

Assays:
Assay in all cases: NCI-60 one-dose screen, 48 h (100 = growth as untreated, 0 = no growth, -100 = all killed)
Settings in all cases: 10 µM
NCI-H23 lung = tested on: NCI-H23 lung
NCI-H226 lung = tested on: NCI-H226 lung
NCI-H322M lung = tested on: NCI-H322M lung
HOP-62 NSCLC = tested on: HOP-62 NSCLC
NCI-H460 lung = tested on: NCI-H460 lung
HOP-92 NSCLC = tested on: HOP-92 NSCLC
NCI-H522 lung = tested on: NCI-H522 lung
A549/ATCC NSCLC = tested on: A549/ATCC NSCLC
786-0 renal = tested on: 786-0 renal
COLO 205 colon = tested on: COLO 205 colon

Compound | growth (NCI-H23 lung) | growth (NCI-H226 lung) | growth (NCI-H322M lung) | growth (HOP-62 NSCLC) | growth (NCI-H460 lung) | growth (HOP-92 NSCLC) | growth (NCI-H522 lung) | growth (A549/ATCC NSCLC) | growth (786-0 renal) | growth (COLO 205 colon)
COc1ccc(/C(=C/c2cc(OC)c(OC)cc2[N+](=O)[O-])C(=O)O)cc1 | 103% | 101% | 118% | 94.1% | 110% | 97.2% | 107% | 108% | 106% | 127%
N#Cc1c2c([nH]c(=O)c1C(N)=O)CCCCC2 | 100% | 100% | 97.6% | 92.4% | 105% | 112% | 90.7% | 91.3% | 98.5% | 102%
Nc1ccc(C2=CC(c3ccc(Cl)cc3)N3C=CSC3=N2)cc1 (stereo not given) | -46.6% (active) | -71.4% (active) | -57.2% (active) | -63.8% (active) | -6.81% (active) | -22.7% (active) | -65.9% (active) | -39.3% (active) | -90.9% (active) | -85.1% (active)
C=CCn1ccc(=O)nc1SC | 107% | 112% | 111% | 97.1% | 104% | 97.3% | 100% | 111% | 101% | 106%
O=C(N/N=C/c1ccccc1O)c1ccccc1 | 41.3% | 27.2% | 34.3% | 38.9% | 9.53% (active) | 7.78% (active) | -4.7% (active) | 38.7% | 17.9% | 19.3%
COc1ccc(N2CCN(c3nc(-c4ccccc4)c(C#N)c(=O)[nH]3)CC2)cc1 | 98.7% | 107% | 94.6% | 91.8% | 103% | 92.4% | 92.7% | 104% | 103% | 102%
Nc1ccc2c(c1)Cc1cc(N)c(Cl)cc1-2 | 103% | 107% | 88.1% | 109% | 105% | 76.4% | 92.2% | 88.2% | 97.7% | 105%
